Results filed as inconclusive are left out. Where a call stands in place of a potency, no number is given. Calls of active or inactive are those of the source. Calls come from the whole dose curve; as a rule, active = well fitted cell-killing curve with a large enough effect; inconclusive = small, poorly fitted or top-dose-only effect, or effect the other way; inactive = flat fitted curve, though single readings scatter. Starred links: 1 amine or outer side, 2 acyl side, 3 side chain; linkers in the order of their positions; H or OH if unused. Positions of bridges follow the written chain, without caps; N, C: chain ends. Non-standard residues stand in square brackets, D forms with d. Residues, ends and D or L forms follow the SMILES beside them. Chains are numbered I, II in the order given. Actinocin(9to1) = Cc1c2oc3c(C)ccc(C(=O)[*:1])c3nc-2c(C(=O)[*:2])c(N)c1=O; NMeV = CN[CH](C(=O)O)C(C)C; Sar = CNCC(=O)O
assay: qHTS of pediatric cancer cell lines to identify multiple opportunities for drug repurposing: Confirmatory screen for Rh18 cells (AID 1347125); conditions: Rh18 rhabdomyosarcoma cells, viability; series mostly up to 45.9 µM; note: nearly all actives have a fitted effect of over 55% in size
Method in brief: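 Cells (500-1,000/well) in growth media were settled 5 h at 37 degrees C, then given compounds for 48 h. Viability was read as CellTiter-Glo luminescence. Primary runs used MIPE at 11 points (0.78 nM-46 µM) and NPC at 8 points (0.59 nM-46 µM); follow-ups used 11 points.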
Potency is the fitted concentration of half-maximal effect.

Compound | Potency
CC(=O)O[C@@]12CO[C@H]1C[C@H](O)[C@@]1(C)C(=O)[C@H](O)C3=C(C)[C@@H](OC(=O)C(O)[C@@H](NC(=O)OC(C)(C)C)c4ccccc4)C[C@@](O)([C@@H](OC(=O)c4ccccc4)[C@@H]21)C3(C)C (some centres undefined) | inactive
CC(=O)SCC(Cc1ccccc1)C(=O)NCC(=O)OCc1ccccc1 (centres undefined) | inactive
COc1ccc2c(c1OC)C(=O)OC2[C@H]1c2c(cc3c(c2OC)OCO3)CCN1C (some centres undefined) | inactive
COC(=O)C=CC(=O)OC | 14.7 µM (active)
N#Cc1c(C2CCNCC2)cc(-c2c(O)cccc2OCC2CC2)nc1N | inactive
Cc1c2oc3c(C)ccc(C(=O)NC4C(=O)NC(C(C)C)C(=O)N5CCCC5C(=O)N(C)CC(=O)N(C)C(C(C)C)C(=O)OC4C)c3nc-2c(C(=O)NC2C(=O)NC(C(C)C)C(=O)N3CCCC3C(=O)N(C)CC(=O)N(C)C(C(C)C)C(=O)OC2C)c(N)c1=O (centres undefined) (I: TVP[Sar][NMeV] / II: TVP[Sar][NMeV]; ester I:1-I:C, II:1-II:C; linker I:N-II:N via Actinocin(9to1); configuration not given here) | 0.0293 µM (active)
C=Cc1c(C)c2cc3nc(cc4[nH]c(cc5nc(cc1[nH]2)C(C)=C5CCC(=O)O)c(CCC(=O)OC)c4C)[C@@]1(C)C3=CC=C(C(=O)OC)[C@H]1C(=O)OC | inactive
COc1cc(C[C@@H](CO)[C@H](CO)Cc2ccc(O)c(OC)c2)ccc1O | inactive
C#CCC(Cc1cnc2nc(N)nc(N)c2n1)c1ccc(C(=O)N[C@@H](CCC(=O)O)C(=O)O)cc1 (some centres undefined) | inactive

Source: PubChem BioAssay (NCATS)
